The supplement of paper PMC10849652
Targets with a hit are over-represented here; the source holds about 8,800 in all. About 0.5% of all pairs of compound and target were hits. Values without a mark were called inactive.

Columns and labels:
Assay in all cases: log2 fold change, soluble protein after heating vs DMSO (PISA); higher = thermal stabilisation; K562 lysate, 10 uM; active = over 0.2 and 3.5 SD of the protein, either way, in both replicates (recomputed)
[1] = compound: CNc1nc(-c2ccc3c(N)n[nH]c3c2)cc(N2C[C@@H](C(=O)NC3CCCCC3)CC[C@H]2C)n1
Summary of the method: (§1)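 Following dounce homogenisation of K562 pellets in PBS pH 7.4 with 1 mM MgCl2, crude extract at 1 mg/mL protein was incubated for 30 min with 10 μM compound. Aliquots were then heated for 3 min over 48°C-58°C and pooled, NP-40 was added to 0.5% at 4°C, and soluble protein was recovered as the supernatant at 21,000xg for 90 min. Channel-sum-equalised TMTpro 16plex LC-MS/MS quantified this protein. Each value, from duplicates, is a log-two fold change in thermal stability relative to solvent controls.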

[2] = compound: COC(=O)N[C@@H](C)CNc1nccc(-c2cn(C(C)C)nc2-c2cc(Cl)cc(NS(C)(=O)=O)c2F)n1 [encorafenib]
Summary of the method: as §1

[3] = compound: COC(=O)[C@H](CCSC)NC(=O)C1=C(C=C(C=C1)NC[C@H](CS)N)C2=CC=CC=C2
Summary of the method: as §1

[4] = compound: CN1CC[C@H](c2c(O)cc(O)c3c(=O)cc(-c4ccccc4Cl)oc23)[C@H](O)C1 [alvocidib]
Summary of the method: as §1

[5] = compound: CN1CCc2c(c3ccccc3n2Cc2ccc(C(=O)NO)cc2)C1 [Tubastatin A]
Summary of the method: as §1

[6] = compound: CNC(=O)C1=CC=CC=C1NC2=NC(=NC=C2Cl)NC3=C(C=C(C=C3)N4CCOCC4)OC
Summary of the method: as §1

[7] = compound: CNC(=O)c1ccc(Nc2ncc(C(F)(F)F)c(NCc3nccnc3N(C)S(C)(=O)=O)n2)cc1 [defactinib]
Summary of the method: as §1

[8] = compound: COc1cc(Nc2ncc3c(n2)-c2ccc(Cl)cc2C(c2c(F)cccc2OC)=NC3)ccc1C(=O)O [alisertib]
Summary of the method: as §1

[9] = compound: COc1cc2nc(-c3cc(F)ccc3O)nc(N[C@@H]3CNC[C@H]3C(C)(C)O)c2cc1OC
Summary of the method: as §1

[10] = compound: COc1cc2ncnc(Nc3ccc(F)c(Cl)c3)c2cc1OCCCN1CCOCC1 [gefitinib]
Summary of the method: as §1

Sequence of UniProt Q14934 (Q14934 whole entry, looked up): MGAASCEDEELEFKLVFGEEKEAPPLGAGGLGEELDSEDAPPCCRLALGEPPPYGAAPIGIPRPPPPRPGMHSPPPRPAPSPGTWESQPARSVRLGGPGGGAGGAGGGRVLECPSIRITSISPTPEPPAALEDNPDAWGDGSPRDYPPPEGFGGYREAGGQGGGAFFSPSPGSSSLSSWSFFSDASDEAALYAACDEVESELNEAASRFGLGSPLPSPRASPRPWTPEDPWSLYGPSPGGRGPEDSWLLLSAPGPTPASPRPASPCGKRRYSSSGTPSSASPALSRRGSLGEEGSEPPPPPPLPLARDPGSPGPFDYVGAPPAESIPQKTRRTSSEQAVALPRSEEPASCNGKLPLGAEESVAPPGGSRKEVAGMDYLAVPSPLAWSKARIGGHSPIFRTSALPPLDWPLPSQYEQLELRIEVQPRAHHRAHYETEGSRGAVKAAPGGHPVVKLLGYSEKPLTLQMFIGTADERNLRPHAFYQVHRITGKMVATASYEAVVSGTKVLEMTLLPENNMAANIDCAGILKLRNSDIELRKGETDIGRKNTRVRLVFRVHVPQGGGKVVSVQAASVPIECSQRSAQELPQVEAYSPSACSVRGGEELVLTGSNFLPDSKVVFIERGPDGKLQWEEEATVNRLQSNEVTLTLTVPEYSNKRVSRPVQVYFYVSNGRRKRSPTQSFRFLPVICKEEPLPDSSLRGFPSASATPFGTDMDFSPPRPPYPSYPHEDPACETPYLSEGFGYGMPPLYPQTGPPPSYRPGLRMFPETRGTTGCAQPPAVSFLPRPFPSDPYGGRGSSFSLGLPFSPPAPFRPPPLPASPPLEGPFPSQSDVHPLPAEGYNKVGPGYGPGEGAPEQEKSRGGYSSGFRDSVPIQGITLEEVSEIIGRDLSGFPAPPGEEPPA
Sequence of UniProt P24468 (P24468 whole entry, looked up): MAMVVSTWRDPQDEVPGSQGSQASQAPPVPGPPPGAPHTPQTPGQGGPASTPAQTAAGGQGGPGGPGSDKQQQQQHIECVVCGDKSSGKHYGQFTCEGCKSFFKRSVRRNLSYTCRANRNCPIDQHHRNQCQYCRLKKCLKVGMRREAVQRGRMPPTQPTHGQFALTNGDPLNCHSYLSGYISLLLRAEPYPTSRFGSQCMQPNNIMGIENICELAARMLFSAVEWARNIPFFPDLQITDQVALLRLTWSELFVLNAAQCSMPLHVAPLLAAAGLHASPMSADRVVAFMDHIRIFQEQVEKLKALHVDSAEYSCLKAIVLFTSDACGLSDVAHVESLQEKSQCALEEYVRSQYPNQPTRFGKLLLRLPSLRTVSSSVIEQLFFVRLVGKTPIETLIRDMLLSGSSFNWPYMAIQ
Sequence of UniProt P49116 (P49116 whole entry, looked up): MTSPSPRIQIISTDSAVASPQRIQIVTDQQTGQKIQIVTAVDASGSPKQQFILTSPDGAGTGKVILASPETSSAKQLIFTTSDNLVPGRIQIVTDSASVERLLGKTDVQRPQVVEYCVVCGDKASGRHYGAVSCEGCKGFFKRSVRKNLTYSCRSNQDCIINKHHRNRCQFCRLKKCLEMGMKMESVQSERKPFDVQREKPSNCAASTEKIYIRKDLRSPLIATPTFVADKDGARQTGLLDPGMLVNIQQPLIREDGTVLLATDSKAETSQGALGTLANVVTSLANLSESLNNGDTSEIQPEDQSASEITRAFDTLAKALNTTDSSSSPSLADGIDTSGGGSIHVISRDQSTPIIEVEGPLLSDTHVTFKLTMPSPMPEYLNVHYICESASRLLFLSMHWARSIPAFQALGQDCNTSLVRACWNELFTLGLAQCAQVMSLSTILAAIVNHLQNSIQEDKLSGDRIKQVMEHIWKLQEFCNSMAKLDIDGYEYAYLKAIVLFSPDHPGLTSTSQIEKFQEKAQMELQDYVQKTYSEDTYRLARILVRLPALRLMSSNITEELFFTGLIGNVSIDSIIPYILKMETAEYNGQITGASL
Sequence of UniProt O94776 (O94776 whole entry, looked up): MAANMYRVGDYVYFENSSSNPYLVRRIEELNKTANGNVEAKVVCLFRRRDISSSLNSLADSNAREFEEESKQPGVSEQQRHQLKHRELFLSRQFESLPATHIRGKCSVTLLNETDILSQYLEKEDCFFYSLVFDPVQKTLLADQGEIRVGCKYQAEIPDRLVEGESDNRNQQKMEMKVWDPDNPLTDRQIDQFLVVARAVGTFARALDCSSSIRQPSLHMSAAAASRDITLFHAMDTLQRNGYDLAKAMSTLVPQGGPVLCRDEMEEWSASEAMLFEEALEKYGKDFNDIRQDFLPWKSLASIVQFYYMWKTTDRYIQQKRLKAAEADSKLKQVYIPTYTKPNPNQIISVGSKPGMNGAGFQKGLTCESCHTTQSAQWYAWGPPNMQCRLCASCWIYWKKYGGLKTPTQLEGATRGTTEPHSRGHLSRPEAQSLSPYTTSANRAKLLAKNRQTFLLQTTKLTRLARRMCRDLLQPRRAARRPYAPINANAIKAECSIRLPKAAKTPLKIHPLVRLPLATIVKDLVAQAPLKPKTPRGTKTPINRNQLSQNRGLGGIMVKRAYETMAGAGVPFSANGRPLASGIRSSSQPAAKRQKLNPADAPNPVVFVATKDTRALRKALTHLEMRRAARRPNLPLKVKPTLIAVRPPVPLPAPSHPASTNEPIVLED
Sequence of UniProt Q8TEM1 (Q8TEM1 whole entry, looked up): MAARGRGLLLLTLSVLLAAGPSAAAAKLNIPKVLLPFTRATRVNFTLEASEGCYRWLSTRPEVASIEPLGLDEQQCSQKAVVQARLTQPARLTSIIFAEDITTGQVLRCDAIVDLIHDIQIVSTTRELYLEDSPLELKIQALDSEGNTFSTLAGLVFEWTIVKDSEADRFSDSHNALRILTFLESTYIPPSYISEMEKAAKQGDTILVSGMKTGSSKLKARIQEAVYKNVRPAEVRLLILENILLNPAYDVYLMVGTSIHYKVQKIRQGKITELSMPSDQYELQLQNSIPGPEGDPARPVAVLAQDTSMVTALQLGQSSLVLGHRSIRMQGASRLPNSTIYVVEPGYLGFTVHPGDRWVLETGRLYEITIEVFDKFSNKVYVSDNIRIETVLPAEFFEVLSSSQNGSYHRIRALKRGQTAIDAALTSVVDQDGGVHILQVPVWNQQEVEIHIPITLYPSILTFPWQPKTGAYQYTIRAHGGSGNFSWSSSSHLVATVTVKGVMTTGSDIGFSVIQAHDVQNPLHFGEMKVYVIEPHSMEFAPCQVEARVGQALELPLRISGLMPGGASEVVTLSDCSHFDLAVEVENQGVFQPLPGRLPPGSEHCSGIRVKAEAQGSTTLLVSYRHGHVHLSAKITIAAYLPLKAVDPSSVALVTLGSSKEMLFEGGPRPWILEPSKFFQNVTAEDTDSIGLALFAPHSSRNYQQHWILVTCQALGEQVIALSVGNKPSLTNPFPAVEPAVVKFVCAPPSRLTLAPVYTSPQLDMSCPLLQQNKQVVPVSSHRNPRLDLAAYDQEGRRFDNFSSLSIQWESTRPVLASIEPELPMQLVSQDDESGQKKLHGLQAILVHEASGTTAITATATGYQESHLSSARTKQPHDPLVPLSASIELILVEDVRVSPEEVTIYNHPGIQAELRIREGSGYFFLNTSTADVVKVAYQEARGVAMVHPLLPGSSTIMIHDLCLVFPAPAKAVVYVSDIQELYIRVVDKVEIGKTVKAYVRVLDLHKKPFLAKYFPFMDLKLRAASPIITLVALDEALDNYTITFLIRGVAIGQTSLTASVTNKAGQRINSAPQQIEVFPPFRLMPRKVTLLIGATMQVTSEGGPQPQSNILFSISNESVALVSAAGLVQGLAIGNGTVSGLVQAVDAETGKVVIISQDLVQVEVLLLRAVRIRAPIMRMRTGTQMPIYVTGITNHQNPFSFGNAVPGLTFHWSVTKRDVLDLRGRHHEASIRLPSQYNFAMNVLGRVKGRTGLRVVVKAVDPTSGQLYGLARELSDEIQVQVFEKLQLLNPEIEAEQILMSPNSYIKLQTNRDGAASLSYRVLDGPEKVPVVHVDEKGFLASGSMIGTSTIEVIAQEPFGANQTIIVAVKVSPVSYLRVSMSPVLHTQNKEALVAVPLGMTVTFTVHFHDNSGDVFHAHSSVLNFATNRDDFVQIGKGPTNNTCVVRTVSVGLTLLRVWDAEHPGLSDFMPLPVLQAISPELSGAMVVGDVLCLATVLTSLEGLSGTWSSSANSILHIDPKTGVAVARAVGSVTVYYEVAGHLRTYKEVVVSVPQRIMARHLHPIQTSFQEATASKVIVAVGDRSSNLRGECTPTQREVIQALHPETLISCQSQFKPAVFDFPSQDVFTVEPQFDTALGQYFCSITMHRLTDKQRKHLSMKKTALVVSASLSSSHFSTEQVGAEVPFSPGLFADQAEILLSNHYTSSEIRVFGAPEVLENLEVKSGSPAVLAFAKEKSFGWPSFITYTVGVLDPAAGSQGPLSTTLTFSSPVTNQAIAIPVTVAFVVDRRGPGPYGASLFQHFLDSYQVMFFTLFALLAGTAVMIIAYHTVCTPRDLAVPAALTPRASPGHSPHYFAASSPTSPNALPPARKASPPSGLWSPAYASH
Sequence of UniProt P03928 (P03928 whole entry, looked up): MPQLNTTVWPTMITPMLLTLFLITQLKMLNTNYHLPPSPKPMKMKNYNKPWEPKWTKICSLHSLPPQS
Sequence of UniProt Q5TEU4 (Q5TEU4 whole entry, looked up): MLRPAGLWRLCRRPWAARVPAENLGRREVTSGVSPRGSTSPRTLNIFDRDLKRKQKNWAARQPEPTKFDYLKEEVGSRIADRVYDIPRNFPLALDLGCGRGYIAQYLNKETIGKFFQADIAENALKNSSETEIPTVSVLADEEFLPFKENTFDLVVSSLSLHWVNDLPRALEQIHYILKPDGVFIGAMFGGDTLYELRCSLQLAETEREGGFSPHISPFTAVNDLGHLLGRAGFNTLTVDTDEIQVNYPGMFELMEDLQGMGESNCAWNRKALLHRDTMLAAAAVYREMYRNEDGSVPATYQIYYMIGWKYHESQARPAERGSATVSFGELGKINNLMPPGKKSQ
Sequence of UniProt O60829 (O60829 whole entry, looked up): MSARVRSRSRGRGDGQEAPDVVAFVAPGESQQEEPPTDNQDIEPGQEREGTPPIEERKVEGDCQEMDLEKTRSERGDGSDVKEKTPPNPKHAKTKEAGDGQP

Target | log2 fold change [1] | log2 fold change [2] | log2 fold change [3] | log2 fold change [4] | log2 fold change [5] | log2 fold change [6] | log2 fold change [7] | log2 fold change [8] | log2 fold change [9] | log2 fold change [10]
NPLOC4 (UniProt I3L3I1) | 0.799 | 0.014 | -0.143 | – | – | – | – | – | – | –
NUMBL (UniProt Q9Y6R0) | 0.023 | 0.189 | -0.068 | -0.032 | -0.103 | -0.023 | -0.218 | -0.064 | 0.044 | 0.09
PANK2 (UniProt Q9BZ23) | 0 | -0.01 | 0.014 | 0.057 | 0.108 | – | 0.023 | 0.35 (active) | -0.046 | -0.233
NUP210 (UniProt Q8TEM1) | -0.011 | 0.086 | 0.145 | 0.014 | 0.107 | -0.061 | 0.035 | 0.009 | 0.002 | 0.003
PAGE4 (UniProt O60829) | -0.038 | -0.005 | -0.086 | 0.086 | 0.027 | -0.072 | – | – | 0.057 | –
MTHFD1 (UniProt V9GZ32) | – | – | – | – | – | – | – | 0.108 | 0 | -0.073
OSBPL1A (UniProt Q9BXW6) | 0.099 | – | – | -0.035 | – | 0.091 | – | -0.071 | 0.048 | 0.135
MTA2 (UniProt O94776) | -0.01 | 0.009 | 0.134 | 0.005 | -0.049 | -0.002 | 0.016 | 0.012 | -0.005 | -0.02
ORC3 (UniProt Q9UBD5) | – | – | – | 0.16 | – | – | – | -0.035 | 0 | 0.105
PAPOLG (UniProt Q9BWT3) | 0.085 | 0.063 | 0.098 | -0.008 | 0.16 | 0.003 | -0.025 | -0.035 | – | 0.062
NRIP1 (UniProt P48552) | 0.291 | – | – | -0.145 | 0.001 | -0.096 | – | -0.21 | 0.04 | -0.011
NUDT5 (UniProt C9JYY9) | – | 0.066 | -0.029 | – | – | 0.026 | – | -0.092 | – | -0.075
NUB1 (UniProt H7C5N1) | – | – | – | – | 0.209 | – | – | – | – | –
NSUN7 (UniProt Q8NE18) | – | 0.21 | -0.026 | -0.191 | 0.176 | -0.001 | -0.035 | – | -0.006 | –
MT-ATP8 (UniProt P03928) | – | -0.071 | -0.139 | 0.044 | 0.072 | 0.08 | 0.017 | -0.017 | -0.078 | -0.081
NR2C2 isoform 2 (UniProt P49116) | 0.1 | -0.002 | -0.022 | 0.075 | -0.045 | -0.03 | 0.058 | – | -0.002 | –
NDUFAF5 (UniProt Q5TEU4) | 0.175 | 0.18 | -0.065 | -0.004 | 0.12 | -0.068 | -0.047 | – | -0.033 | –
MYO9A isoform 4 (UniProt B2RTY4) | 0.015 | – | – | 0.034 | -0.077 | -0.013 | -0.026 | -0.035 | 0.04 | 0.009
NR2F2 (UniProt P24468) | -0.047 | – | – | -0.053 | -0.154 | 0.056 | – | 0.072 | 0.012 | -0.077
ORC1 (UniProt Q13415) | – | 0.018 | -0.188 | – | – | – | – | – | – | –
NAA16 (UniProt Q6N069) | -0.05 | 0.062 | 0.169 | – | -0.097 | – | 0.086 | 0.11 | -0.03 | 0.142
NCAPG (UniProt Q9BPX3) | 0.01 | -0.01 | 0.094 | 0.003 | -0.113 | 0.011 | 0.024 | 0.007 | -0.01 | 0.003
NFATC4 isoform 2 (UniProt Q14934) | 0.023 | 0.011 | -0.032 | -0.062 | – | – | -0.12 | 0.048 | 0.244 | 0.132
PARD3B (UniProt Q8TEW8) | 0.093 | – | – | -0.125 | – | 0.005 | – | – | – | –
NF1 (UniProt P21359) | 0.009 | 0.026 | -0.267 | 0.03 | -0.098 | 0.029 | 0.012 | 0.03 | 0.006 | 0.058
